# Source: PubChem BioAssay
# Sampled rows, rich in hits. Any-hit rate of the full collection: about 5.9%.
# GLP1R ag = qHTS of GLP-1 Receptor Agonists | Glucagon-like peptide 1 receptor (Homo sapiens), P43220 | AID 624172, 2012 | Potency, µM (series often up to 45.6 µM), usual class: activators | HEK293 GLP-1R CRE-luciferase, luminescence, 4-6 h; cells express a hypersensitive GLP-1R form | actives 0.007% (n = 380,000)
# GLP1R cytotox = qHTS of GLP-1 Receptor Inverse Agonists: Cytotox Screen; HEK293 cAMP-luciferase reporter cells, luminescence, 24 h; Potency, µM (doses to about 38.3 µM), hits mostly inhibitors; actives 0.13% (n = 410,000);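 also: loss of luciferase light is scored as toxicity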
#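 Compound-treated cells are incubated 24 hr at 37 deg C under 5% CO2 after a 12 hour attachment period, then luciferase detection reagent is added and luminescence is measured following 12 min at room temperature; lowered signal indicates toxicity.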
# RORgamma inh = qHTS for inhibitors of ROR gamma transcriptional activity. Nuclear receptor ROR-gamma (Mus musculus), P51450. Drosophila S2 Gal4-RORgamma UAS-luciferase reporter, 20 h. Potency, µM (titrated, usually from 53.6 µM), hits mostly inhibitors. actives 5.4% (n = 310,000); also: nearly all actives have a fitted effect of over 60% in size
# Target sequence (P51450 whole entry, looked up, the tested form may be a part): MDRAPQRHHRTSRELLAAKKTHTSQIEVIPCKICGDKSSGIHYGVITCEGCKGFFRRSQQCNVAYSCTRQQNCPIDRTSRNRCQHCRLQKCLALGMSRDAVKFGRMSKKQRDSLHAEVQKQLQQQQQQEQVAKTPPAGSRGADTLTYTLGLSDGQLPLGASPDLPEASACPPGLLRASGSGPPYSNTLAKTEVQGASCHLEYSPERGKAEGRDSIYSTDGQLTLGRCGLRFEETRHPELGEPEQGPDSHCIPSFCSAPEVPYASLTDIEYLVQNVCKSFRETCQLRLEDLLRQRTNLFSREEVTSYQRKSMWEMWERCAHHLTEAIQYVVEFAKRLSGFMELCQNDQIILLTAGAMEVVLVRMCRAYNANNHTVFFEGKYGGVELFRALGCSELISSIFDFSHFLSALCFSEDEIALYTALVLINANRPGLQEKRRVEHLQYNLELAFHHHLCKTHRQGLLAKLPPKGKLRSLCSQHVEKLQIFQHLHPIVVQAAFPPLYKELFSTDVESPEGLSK
#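 Stable Schneider cell line, Gal4 DNA-binding domain fused to ROR gamma, UAS-luciferase. Cmpd 1 hr RT → CuSO4 700 uM final → 20 hr RT → luciferase reagent 10 min → luminescence.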
# GLP1R inv ag = qHTS of GLP-1 Receptor Inverse Agonists (Inhibition Mode); Potency, µM (series often up to 38.3 µM), actives largely listed as inhibitors; Glucagon-like peptide 1 receptor (Homo sapiens), P43220; actives 1.6% (n = 410,000); HEK293 GLP-1R CRE-luciferase, luminescence, 24 h; GLP-1R form is constitutively active; AID 624417, 2012; also: nearly all actives have a fitted effect of over 55% in size
#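 Constitutively active GLP-1R drives a cAMP-responsive luciferase in stably transfected HEK293 cells; test compounds are added after overnight (12 h) attachment and left 24 hr, and signal loss in luminescence marks inhibition.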
# Gal4-VP16 FLuc = VP16 counterscreen qHTS for inhibitors of ROR gamma transcriptional activity; Drosophila S2 Gal4-VP16 UAS-luciferase, luminescence, 20 h; Potency, µM (highest dose often 53.6 µM), usual class: inhibitors; actives 3.5% (n = 310,000); AID 2546, 2010;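 also: Gal4-VP16 expression switched on by copper sulfate through the metallothionein promoter; nearly all actives have a fitted effect of over 50% in size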
# Numbers stand for hits; . = inactive; ? = inconclusive; / = not tested or not shown; [ ] = dose if it differs, or a comment. Calls follow the shape of the dose curve; as a rule, active = well fitted curve in the direction sought with a large enough effect; inconclusive = small, poorly fitted or top-dose-only effect, or another doubt; inactive = no such curve, though single readings can be large; an effect the other way counts as inactive or inconclusive.
SMILES,GLP1R ag,GLP1R cytotox,RORgamma inh,GLP1R inv ag,Gal4-VP16 FLuc
COc1ccc2c(c1)CC(NC(=O)Nc1c(C)cc(C)cc1C)CO2 (configuration not stated),/,.,/,.,/
CCc1cccc(NC(=O)CSc2ncc3c(n2)-c2ccc(Cl)cc2N(Cc2ccccc2)S3(=O)=O)c1,/,.,/,.,/
CC(Sc1nnc(-c2ccccc2)c(-c2ccccc2)n1)C(=O)N1CCc2ccccc21 (configuration not stated),.,.,2.2µM,?,11µM
NC(=S)N/N=C1\CCSc2ccc(Cl)cc21,.,?,2µM,?,10µM
S=C(NCCc1cccc(Cl)c1)NCc1ccccc1,/,/,8.91µM,/,?
NNC(=S)NC1CCCCCCCCCCC1,.,?,0.282µM,?,2.82µM
COC(=O)c1sc(N)c(C(=O)OC)c1Cn1ncc(Cl)c(Cl)c1=O,.,?,?,?,12.6µM
O=C(N/N=C/c1sc(N2CCOCC2)nc1-c1ccccc1)c1ccc(O)cc1,.,.,.,.,.
CCOc1ccccc1-c1nnc2n1N=C(c1cc(OC)ccc1OC)CS2,/,/,.,/,.
O=C(NNC1=NS(=O)(=O)c2ccccc21)c1ccccc1,.,.,13µM,.,?
O=S(=O)(NCCc1ccccc1)c1ccc(N2CCCCS2(=O)=O)cc1,/,.,/,.,/
COc1ccccc1/C=C/C=N/n1c(-c2ccc(C)cc2)n[nH]c1=S,.,.,1.1µM,.,2.8µM
O=C1NCC(c2ccccc2)C1C(=O)N/N=C\c1ccc(-c2ccc(Cl)c(Cl)c2)o1 (configuration not stated),.,?,.,10µM,.
O=C(Nc1nc2ccccc2[nH]1)c1ccc(Cl)c([N+](=O)[O-])c1,.,.,2.8µM,.,?
COc1ccc(/C=C2\SC(=S)N(CCC(=O)Nc3ccc(C(=O)O)cc3)C2=O)cc1,.,.,.,.,.
COc1ccc(-c2cc3c(nn2)-c2ccccc2C3=O)cc1,.,.,2.51µM,?,?
O=C(O)c1cc(-c2ccc(/C=C3\NC(=O)N(c4ccccc4)C3=O)o2)ccc1Cl,.,.,.,.,.
CCC(=O)c1ccc(OCC(=O)Nc2nc(-c3cccnc3)cs2)cc1,.,.,/,.,/
COc1ccc2c(c1)OC[C@H]1[C@H]2N2C(=O)CN(Cc3ccc(Cl)cc3)C(=O)[C@@]2(C)[C@H]1c1ccccc1,.,.,/,11.2µM,/
O=S(=O)(NCc1cccc(Br)c1)c1ccc(-c2cc(C(F)(F)F)on2)s1,/,.,/,?,/
O=[N+]([O-])c1cc2oc3c(c2c(C=NCc2ccncc2)c1O)CCCC3,.,.,13µM,.,?
CN(C)CCCN(C(=O)COc1ccccc1)c1nc2ccc(F)cc2s1,.,.,.,?,.
O=C1c2cccc(NCCCNCCO)c2C(=O)c2cccc(NCCCNCCO)c21,.,7.9µM,/,?,/
CN(C)CC1CCn2c(c(C3=C(c4cn(C)c5ccccc45)C(=O)NC3=O)c3ccccc32)C1 (configuration not stated),/,/,.,/,.
CCOc1ccccc1N1CCN(C(=O)CC(C)(C)C)CC1,.,.,.,.,.
SMILES,GLP1R ag,GLP1R cytotox,RORgamma inh,GLP1R inv ag,Gal4-VP16 FLuc
CCC(=O)NC(c1ccco1)c1cc(Cl)c2cccnc2c1O (configuration not stated),.,?,1.4µM,7.1µM,2.8µM
CCC(=O)NC(=S)Nc1ccc(Cl)cn1,.,?,2.8µM,?,?
CCCCC(=O)NC(c1ccccc1Cl)c1ccc2cccnc2c1O (configuration not stated),.,?,5µM,?,3.5µM
C[C@H](NC(=O)c1nc[nH]c1C(=O)NCC(=O)OCc1ccccc1)c1ccccc1,.,.,14µM,.,?
Cc1onc(-c2ccccc2)c1C(=O)Nc1sc2c(c1C#N)CCC2,.,?,.,.,.
O=C(CN1C2CCCC1CC(NC(=O)c1ccccc1)C2)Nc1ccccc1C(F)(F)F (configuration not stated),.,.,?,2µM,.
CSc1nn(CC(=O)Nc2cc(C)ccc2C)c(N)c1S(=O)(=O)c1ccccc1,/,.,/,?,/
O=C1C(Cl)=C(Nc2ccc3cn[nH]c3c2)C(=O)c2ccccc21,.,?,7.08µM,?,?
CC(=O)N1N=C(c2ccccc2)CC1c1ccc(F)cc1 (configuration not stated),.,.,.,.,.
O=C(N/N=C/c1ccccc1OC(=O)c1ccc2c(c1)OCO2)c1cccc(F)c1,.,?,12.6µM,10µM,?
CCOc1ccc(Cn2nnc3c(=O)[nH]c(C4CCN(C(=O)c5ccccc5)CC4)nc32)cc1,/,.,/,.,/
Cc1cc(C)nc(N(C#N)CC(=O)c2ccccc2)n1,.,.,.,.,.
CCOC(=O)c1cccc(NC(=O)CC2C(=O)N(c3ccc(Cl)cc3)C(=O)N2C2CCCC2)c1 (configuration not stated),/,.,/,13µM,/
CCNC(=S)N/N=C(\C)c1ccc2ccccc2c1,/,/,2.82µM,/,7.08µM
Oc1ccc(N=Nc2ccc3c(c2)OCCO3)c2ncccc12,.,10µM,0.32µM,?,0.4µM
Cc1ccc2[nH]c3c(c2c1)CCCC3C(N)=O (configuration not stated),.,.,.,.,.
COc1ccc(NC(=O)CN(C)S(=O)(=O)c2ccc3[nH]c4c(c3c2)CCCC4)cc1Cl,/,.,/,?,/
Cc1cccc(NC(=S)NNC(=O)c2ccc3c(c2)OCO3)c1,.,.,.,.,?
Cc1csc(NC(=O)c2cc([N+](=O)[O-])cc([N+](=O)[O-])c2)n1,.,.,?,.,2µM
O=C(Nc1nc2n(n1)C(c1ccccc1)C=C(c1ccccc1)N2)c1ccccc1 (configuration not stated),/,.,/,.,/
N#Cc1ccc(CSc2nnc(-c3c[nH]c4ccccc34)n2-c2ccccc2)cc1,.,.,.,6.3µM,?
O=C1/C(=C/c2cccs2)SC(=S)N1CCC(=O)N1CCCCC1CCO (configuration not stated),.,?,?,?,11.2µM
Cn1nc(-c2ccccc2)c(/C=N/O)c1Cl,.,.,.,.,.
O=C1/C(=C/N(C(=O)c2ccco2)c2ccc(Br)cc2)Sc2ccccc21,.,.,35.5µM,?,12.6µM
COc1cc(C(C)C)c2c(c1)S(=O)(=O)N(COc1cc(=O)n3cccc(OCCN4CCCCC4)c3n1)C2=O,/,/,.,/,?
CNC(=S)N/N=C/c1cn(Cc2c(F)cccc2Cl)c2ccccc12,.,.,0.45µM,.,5µM
Cc1ccccc1NC(=S)NNC(=O)c1ccncc1,.,.,10µM,.,.
Cc1ccc2nc(NC(=S)NC(=O)c3cccs3)sc2c1,.,.,1.1µM,.,3.2µM
CC1(C)Cc2c(C#N)c(SCCO)nc(N3CCOCC3)c2CO1,.,.,.,.,.
Cn1c(=O)c2c(ncn2CC(=O)Nc2cc(Cl)cc(Cl)c2)n(C)c1=O,/,.,/,.,/
